# PubChem BioAssay
# Where “and” joins values, the source holds several entries; their conditions need not be identical. Identical values can stand only once. Records with an inconclusive call do not appear. More than one record can exist for a structure, and the calls need not agree. Calls of active or inactive are those of the source. Cut-off read from the data, not from the text of the source, unless noted: active = inhibition above about 80%; inactive = the rest.
# Experiments:
# [1] = drug combination growth inhibition, ovarian cancer – cell-based, oncology-focused library, rucaparib conditional, profiling panel (AID 1508598;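 active = normalized viability below 100% at a tested concentration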); conditions: patient-derived ovarian cancer cells, CellTiter-Glo viability, 144 h, stronger effect = lower value
# [2] = target: NAD(+) hydrolase SARM1 (Homo sapiens) (UniProt Q6SZW1); test: blocking NAD cleavage by SARM1 SAM-TIR – cell lysate, NAD-Glo luminescence (AID 1508614;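 active = compound whose remaining NAD level is above about 45 nM, limit read from the data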;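 note: higher remaining NAD means stronger inhibition of SARM1 NADase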); conditions: SAM-TIR HEK293T lysate NADase, at 1 µM, stronger effect = higher value
# [3] = target: Mitogen-activated protein kinase 7 (Homo sapiens) (UniProt Q13164); test: Gal4-ERK5 driven luciferase induction – cell-based, HTS, primary screen (AID 1508626;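 active = luciferase signal above three times the same-plate solvent-only control wells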;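 note: luciferase driven by Gal4-ERK5 fusion binding five Gal4 sites before minimal TATA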); conditions: HeLa Gal4-ERK5 transactivation, 18 h, at 5 µM, stronger effect = higher value
# [4] = galactose survival enhancers in mitochondrial complex I cybrids – cell-based, galactose medium, ATP luminescence, primary screen (AID 1645843;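 active = z-score of at least 1.8 in each of two replicates, scored against plate mean and spread of sample wells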;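 note: positive z means more ATP and so rescue of galactose-driven cybrid death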); conditions: complex I mutant cybrid cells, 72 h, stronger effect = higher value
# [5] = growth inhibition of DIPG cells – cell-based, MIPE4.0 library, CellTiter-Glo luminescence, qHTS (AID 1347066; cut-off not given, nearly all actives have AC50 up to about 30 µM;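 note: cells exposed to compound for 48 hours before readout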); conditions: SU-DIPG-VI viability, CellTiter-Glo ATP luminescence
# [6] = growth inhibition of DIPG cells – cell-based, MIPE5.0 library, qHTS (AID 1347068; cut-off not given, nearly all actives have IC50 up to about 30 µM); conditions: SU-DIPG-XXV viability
# [7] = blockers of cellular phospholipid synthesis – cell-based, LOPAC library, screen 4, primary screen (AID 1347384; call rule not given here); conditions: animal cells, phospholipid biosynthesis inhibition screen; at 10 µM
# [8] = MELAS cybrid and Rieske KO viability enhancers – cell-based, MELAS cybrids, Rieske KO mouse fibroblasts, CellTiter-Glo, primary screen (AID 1508586;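 active = mean z-score across replicates of 1.96 or higher in either the MELAS or the Rieske mutant cell line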;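 note: z relative to plate mean and SD of compound and empty wells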); conditions: low glucose
# [9] = viability loss with induced miR-34 in A549 – imaging, A549 dox-inducible miR-34, nuclei and caspase counts, primary screen (AID 1347080;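 active = compounds whose cell count with miR-34 switched on is under 0.7 times the count with it off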); conditions: A549 miR-34 inducible, Hoechst nuclei count, 48 h
# [10] = growth inhibition, single agent or in combination, cell-based, chromothripsis tumors, cisplatin or BGB combos (AID 1671449); conditions: LFS_MB_P medulloblastoma cells;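 note: cells exposed for 96 hours; 0% = vehicle DMSO and 100% = killing by high DMSO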
# [11] = growth inhibition, single agent and combos, cell-based, chromothripsis tumors, cisplatin or BGB combos (AID 1671450); conditions: HDN33 neuroblastoma cells, stronger effect = higher value;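 note: cells exposed to compound for four days; 0% = vehicle DMSO and 100% = cell killing by high DMSO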
# [12] = growth inhibition, single agents and combos, ICB984, cell-based, cisplatin or BGB combos, synergistic combos for chromothripsis tumors (AID 1671451; call rule not given here;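 note: cells exposed for 96 hours before readout; 0% = vehicle DMSO and 100% = killing by high DMSO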); conditions: ICB984 medulloblastoma cells, drug combinations, stronger effect = higher value
# [13] = growth inhibition, single agents and combos, LFS_MB_1R, cell-based, cisplatin or BGB combos, synergistic combos for chromothripsis tumors (AID 1671452); conditions: LFS_MB_1R medulloblastoma cells, stronger effect = higher value;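 note: cells exposed for 96 hours before readout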
# [14] = growth inhibition, single agents and combos, HTB85, cell-based, BGB or cisplatin IC20 combos, synergistic combos for chromothripsis tumors (AID 1671453); conditions: HTB85 osteosarcoma cells, drug combinations, stronger effect = higher value;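 note: cells exposed for 96 hours before readout; 0% = vehicle DMSO and 100% = high DMSO killing control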
# [15] = growth inhibition, single agents and combos, CRL2098, cell-based, BGB or cisplatin IC20 combos, synergistic combos for chromothripsis tumors (AID 1671454); conditions: CRL2098 osteosarcoma cells, drug combinations, stronger effect = higher value;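 note: cells exposed for 96 h before readout; 0% = vehicle DMSO and 100% = killing by high DMSO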
# [16] = growth inhibition, single agents and combos, HD-MB03, cell-based, BGB or cisplatin IC20 combos, synergistic combos for chromothripsis tumors (AID 1671455; in the data active = inhibition above about 83%;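 note: 0% = vehicle DMSO and 100% = high DMSO as cytotoxic control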); conditions: HD-MB03 medulloblastoma cells, stronger effect = higher value
# [17] = MELAS cybrid survival, CellTiter-Glo 48 h, stronger effect = higher value
# [18] = Rieske KO mouse fibroblast survival, CellTiter-Glo 72 h
# [19] = stronger effect = lower value, cell number ratio, induced over uninduced
# [20] = measured here: relative caspase fold change +Dox/-Dox
# [21] = measured here: total cells with miR-34 induction, stronger effect = lower value
# [22] = measured here: total cells without miR-34 induction
# [23] = measured here: combination with BGB IC40, at 0.05 µM
# Mitogen-activated protein kinase 7 (Homo sapiens), sequence (Q13164 whole entry, looked up, the tested form may be a part): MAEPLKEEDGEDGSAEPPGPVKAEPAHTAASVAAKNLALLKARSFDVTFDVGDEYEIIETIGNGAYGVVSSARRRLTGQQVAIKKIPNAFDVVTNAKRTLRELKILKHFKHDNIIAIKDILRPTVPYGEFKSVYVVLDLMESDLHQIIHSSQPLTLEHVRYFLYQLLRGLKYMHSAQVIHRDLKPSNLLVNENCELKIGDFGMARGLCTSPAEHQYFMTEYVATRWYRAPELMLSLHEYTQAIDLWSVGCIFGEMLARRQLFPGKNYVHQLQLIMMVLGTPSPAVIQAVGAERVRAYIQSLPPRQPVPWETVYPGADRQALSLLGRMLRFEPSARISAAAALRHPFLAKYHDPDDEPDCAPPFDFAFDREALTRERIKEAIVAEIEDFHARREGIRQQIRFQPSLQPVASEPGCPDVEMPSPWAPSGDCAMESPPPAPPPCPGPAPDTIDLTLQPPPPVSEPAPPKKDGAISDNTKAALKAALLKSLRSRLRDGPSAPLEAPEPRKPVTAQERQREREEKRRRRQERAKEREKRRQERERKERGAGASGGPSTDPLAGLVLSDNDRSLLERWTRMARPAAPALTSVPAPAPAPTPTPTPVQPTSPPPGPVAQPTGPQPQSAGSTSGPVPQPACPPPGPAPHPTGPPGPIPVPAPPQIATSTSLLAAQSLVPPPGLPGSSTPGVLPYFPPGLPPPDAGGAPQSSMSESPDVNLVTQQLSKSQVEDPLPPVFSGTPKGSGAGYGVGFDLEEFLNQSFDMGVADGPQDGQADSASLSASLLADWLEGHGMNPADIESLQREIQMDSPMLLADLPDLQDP
# NAD(+) hydrolase SARM1 (Homo sapiens), sequence (Q6SZW1 whole entry, looked up, the tested form may be a part): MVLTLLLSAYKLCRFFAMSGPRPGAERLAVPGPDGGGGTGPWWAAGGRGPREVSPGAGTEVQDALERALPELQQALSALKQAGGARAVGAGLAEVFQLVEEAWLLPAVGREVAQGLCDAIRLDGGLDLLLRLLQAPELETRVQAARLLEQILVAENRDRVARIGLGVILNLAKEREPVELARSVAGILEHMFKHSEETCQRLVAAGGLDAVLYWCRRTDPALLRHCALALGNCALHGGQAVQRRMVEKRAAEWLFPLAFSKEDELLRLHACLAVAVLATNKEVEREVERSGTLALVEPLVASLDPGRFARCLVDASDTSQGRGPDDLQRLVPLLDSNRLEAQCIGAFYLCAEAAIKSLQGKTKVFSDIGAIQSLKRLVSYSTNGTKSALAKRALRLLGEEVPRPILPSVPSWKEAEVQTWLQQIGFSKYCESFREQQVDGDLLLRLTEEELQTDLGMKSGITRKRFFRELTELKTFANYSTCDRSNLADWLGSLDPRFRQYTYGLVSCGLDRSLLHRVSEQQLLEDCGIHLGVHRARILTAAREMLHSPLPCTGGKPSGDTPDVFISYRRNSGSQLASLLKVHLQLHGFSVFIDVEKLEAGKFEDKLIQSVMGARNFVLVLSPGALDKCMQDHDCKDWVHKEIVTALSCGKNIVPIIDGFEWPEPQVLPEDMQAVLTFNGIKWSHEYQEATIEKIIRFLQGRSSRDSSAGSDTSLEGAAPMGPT
smiles,measurement,setting,value
CC(c1cc2ccccc2s1)N(O)C(N)=O (centres undefined),viability,"[1]; at 1.25 µM, OCI-C5x cells, with rucaparib 10 µM, 100% = cells with rucaparib alone",109% (inactive)
same,viability,"[1]; at 1.25 µM, OCI-C5x cells, without rucaparib",124% (inactive)
same,viability,"[1]; at 1.25 µM, OCI-P5x cells, with rucaparib 20 µM, 100% = cells with rucaparib alone",106% (inactive)
same,viability,"[1]; at 1.25 µM, OCI-P5x cells, without rucaparib",124% (inactive)
same,viability,"[1]; at 5 µM, OCI-C5x cells, with rucaparib 10 µM, 100% = cells with rucaparib alone",113% (inactive)
same,viability,"[1]; at 5 µM, OCI-C5x cells, without rucaparib",129% (inactive)
same,viability,"[1]; at 5 µM, OCI-P5x cells, with rucaparib 20 µM, 100% = cells with rucaparib alone",105% (inactive)
same,viability,"[1]; at 5 µM, OCI-P5x cells, without rucaparib",116% (inactive)
same,remaining NAD,[2],10 nM (inactive)
same,luciferase signal,[3],36 AU (inactive)
same,z-score,[4],0.465 (inactive) and 0.63 (inactive)
CN(C)CCC=C1c2ccccc2C=Cc2ccccc21,outcome,[5],inactive
same,outcome,[6],inactive
same,outcome,[7],inactive
same,z-score,[8]; [17],-1.05 (inactive) and 0.34 (inactive)
same,z-score,[8]; [18],-0.783 and 0.18
same,remaining NAD,[2],10 nM (inactive)
same,luciferase signal,[3],52 AU (inactive)
same,z-score,[4],-1.16 (inactive)
Nc1ccc(S(=O)(=O)Nc2ccccn2)cc1,outcome,[5],inactive
same,fold change,[9]; [19],0.875 (inactive) and 0.859 (inactive)
same,fold change,[9]; [20],1.07 and 2.95
same,cell count,[9]; [21],9140 and 10900
same,cell count,[9]; [22],10400 and 12600
same,z-score,[8]; [17],-0.349 (inactive)
same,z-score,[8]; [18],0.469
same,remaining NAD,[2],10 nM (inactive)
same,luciferase signal,[3],64 AU (inactive)
CCn1cc(C(=O)O)c(=O)c2cc(F)c(N3CCNCC3)nc21,outcome,[5],inactive
same,fold change,[9]; [19],0.955 (inactive) and 0.936 (inactive) and 0.839 (inactive)
same,fold change,[9]; [20],0.759 and 2.37 and 1.38
same,cell count,[9]; [21],8750 and 11500 and 9060
same,cell count,[9]; [22],9160 and 12300 and 10800
same,z-score,[8]; [17],-0.278 (inactive) and 0.526 (inactive) and -0.113 (inactive)
same,z-score,[8]; [18],0.647 and 0.794 and 0.23
same,remaining NAD,[2],10 nM (inactive)
same,luciferase signal,[3],40 AU (inactive)
same,z-score,[4],-0.075 (inactive)
same,inhibition,"[10]; at 0.5 µM, stronger effect = higher value",95.5% (active) and -29.1% (inactive)
same,inhibition,"[10]; measured here: combination with BGB IC20, at 0.005 µM",-19.8% and -22.4%
same,inhibition,"[10]; measured here: combination with BGB IC40, at 0.005 µM",-56.7% and 0.955%
same,inhibition,[10]; [23],-47.1% and -2.69%
same,inhibition,"[10]; measured here: combination with cisplatin, at 0.5 µM, stronger effect = higher value",108% and -48.6%
same,inhibition,"[10]; measured here: combination with cisplatin, at 5 µM, stronger effect = higher value",-38.7% and -12%
same,inhibition,"[11]; BGB combo, at 5 µM",-53.5% and -12.2%
same,inhibition,[11]; at 0.5 µM,-20.8% (inactive) and 3.72% (inactive)
same,inhibition,"[11]; cisplatin combo, at 5 µM",-17.5% and -19.5%
same,inhibition,"[11]; measured here: with BGB IC20 combination, at 0.5 µM",-36.2% and -5.94%
same,inhibition,"[11]; measured here: with cisplatin IC20 combination, at 0.5 µM",4.58% and 5.43%
same,inhibition,"[11]; single agent, at 5 µM",-41.7% and 2.78%
same,inhibition,"[12]; BGB IC20 combo, at 0.005 µM",-24.2% and -17.5%
same,inhibition,"[12]; BGB IC40 combo, at 0.005 µM",-20.3% and -26.8%
same,inhibition,"[12]; BGB IC40 combo, at 0.05 µM",-25.4% and -9.4%
same,inhibition,[12]; at 0.5 µM,-21.1% (inactive) and -10.7% (inactive)
same,inhibition,"[12]; cisplatin combo, at 0.05 µM",-31.9% and -9.4%
same,inhibition,"[12]; cisplatin combo, at 0.5 µM",-30.1% and -9.09%
same,inhibition,"[12]; cisplatin combo, at 5 µM",-14.7% and -13.9%
same,inhibition,"[12]; measured here: 5 uM single agent, at 5 µM",-13.9% and -18.7%
same,inhibition,[13]; at 0.5 µM,-40% (inactive) and 2.92% (inactive)
same,inhibition,[13]; [23],-27.4% and 5.91%
same,inhibition,"[13]; measured here: combination with cisplatin, at 0.5 µM",-80.9% and -14.1%
same,inhibition,"[13]; measured here: combination with cisplatin, at 5 µM",-47.5% and -13.9%
same,inhibition,[14]; at 0.5 µM,-12.7% (inactive) and -3.77% (inactive)
same,inhibition,"[14]; measured here: with BGB IC20, at 0.5 µM",1.15% and -26.8%
same,inhibition,"[14]; measured here: with BGB IC20, at 5 µM",-15.3% and -6.32%
same,inhibition,"[14]; measured here: with cisplatin IC20, at 0.5 µM",-12.7% and 12.5%
same,inhibition,"[14]; measured here: with cisplatin IC20, at 5 µM",-14.2% and -4.27%
same,inhibition,"[14]; single agent, at 5 µM",1.99% and -0.637%
same,inhibition,[15]; at 0.5 µM,-80.2% (inactive) and -23.4% (inactive)
same,inhibition,"[15]; measured here: combination with BGB at IC20, at 0.5 µM",-85.1% and -50.3%
same,inhibition,"[15]; measured here: combination with cisplatin at IC20, at 0.5 µM",-99.8% and 10.9%
same,inhibition,[16]; at 0.5 µM,-13.7% (inactive) and -3.13% (inactive)
same,inhibition,"[16]; measured here: combo with BGB at IC20, at 0.5 µM",-9.56% and -6.49%
same,inhibition,"[16]; measured here: combo with cisplatin at IC20, at 0.5 µM",-20.1% and 4.15%
